The full ranking holds about 33,000 sequences; the median of “e-score” is about -0.05, and the highest 2% start at about 0.38. The full list was thinned out, with the highest values kept by preference.

This experiment addresses T1, SIX1-Q177R homeodomain (human, UniProt Q15475 108-198, Q177R).
T1 sequence: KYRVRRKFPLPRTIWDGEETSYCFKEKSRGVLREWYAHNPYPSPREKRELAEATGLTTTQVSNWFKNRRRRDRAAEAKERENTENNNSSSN
The experiment can be described thus: universal protein binding microarray; Universal all-10-mer PBM (8x60K, AMADID 030236), 300 nM GST-tagged protein, Alexa Fluor 488 anti-GST; buffer, salt, pH and temperature not stated (as in Berger); high values mean tight binding. Particulars: protein: ivt; tags: N-terminal GST; dsDNA, one strand shown. The method in brief:
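Homeodomains carrying a GST tag were produced by in vitro transcription/translation, then quantified by anti-GST western blot against a recombinant GST standard curve. Duplicate applications at 300 nM final concentration were made to universal 'all 10-mer' protein binding microarrays in 8×60K format. The Universal PBM Analysis Suite was used to express binding as 8-mer E-scores.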
Take CAGCGTTA: the binding signal worked out at 0.187 ± 0.0162 E-score.
Under CTATTACA stands 0.215 ± 0.023 E-score.
Under ACCGTTGG stands 0.2165 ± 0.000431 E-score; under AAGACACG, 0.35 ± 0.00553 E-score.
Under CACACTGC stands 0.258 ± 0.0222 E-score.
For the sequence CGTGTAGA, the binding signal was 0.379 ± 0.0134 E-score.
Turning to CAGGGGTA, the binding signal worked out at 0.234 ± 0.0165 E-score.
In the case of ATCCCGGG, the binding signal amounted to 0.209 ± 0.0458 E-score.
Under ACCCCTGG stands 0.163 ± 0.00865 E-score; under AGCTCGTG, 0.244 ± 0.0101 E-score.
Under CTGGTATC stands 0.274 ± 0.0156 E-score.
Take ATACACGC: the binding signal stood at 0.396 ± 0.0178 E-score.
Under AGAAACAC stands 0.408 ± 0.0147 E-score; under TGTGCACA, 0.21 ± 0.0348 E-score.
TGTTATAA: the binding signal is 0.267 ± 0.015 E-score.
Under GTGCAACA stands 0.292 ± 0.0195 E-score.
Under CCCCCGGC stands 0.2104 ± 0.00182 E-score; under CACCGAGG, 0.2466 ± 0.00166 E-score.
Under CCACTTGC stands 0.163 ± 0.00866 E-score.
As for ACGTGTAG, the binding signal amounted to 0.347 ± 0.0241 E-score.
Under CGGACACA stands 0.226 ± 0.0432 E-score; under ATCCCGTG, 0.228 ± 0.0211 E-score; under TACCCCCA, 0.304 ± 0.00484 E-score.
Under GCGTATAC stands 0.158 ± 0.00385 E-score; under ACCCCACG, 0.267 ± 0.00597 E-score.
With CAGATACA, the binding signal turned out to be 0.313 ± 0.0113 E-score.
Under AACAACAC stands 0.414 ± 0.0082 E-score.
Under ACCCGGAA stands 0.272 ± 0.0105 E-score.
Under CCCCTCAC stands 0.203 ± 0.0371 E-score.
Consider ATGTACCC, for which the binding signal came to 0.19 ± 0.00303 E-score.
Under ACACGCTG stands 0.389 ± 0.00589 E-score; under GGGATACC, 0.341 ± 0.00451 E-score; under CACCAATG, 0.222 ± 0.00267 E-score.
Under GGGTGCAA stands 0.261 ± 0.0357 E-score; under CAGGTGTC, 0.474 ± 0.0095 E-score.
Under CTTTACAC stands 0.431 ± 0.0203 E-score; under AGGTGCAA, 0.169 ± 0.04 E-score.
For TAACACGA, the binding signal was 0.399 ± 0.00944 E-score.
Under AAACCCCT stands 0.178 ± 0.0353 E-score.
Under ACCCGGGA stands 0.192 ± 0.0367 E-score; under ACCCCCGA, 0.298 ± 0.0252 E-score; under CGAGTACG, 0.19 ± 0.0193 E-score.
Under CCAACACA stands 0.163 ± 0.0809 E-score; under CACCACCG, 0.3551 ± 0.000962 E-score; under AAGCTACA, 0.178 ± 0.0271 E-score.
Turning to GCGGAGTA, the binding signal is 0.241 ± 0.0385 E-score.
Under AGTTCGAA stands 0.156 ± 0.011 E-score; under ACCAGTGA, 0.189 ± 0.0202 E-score.
Turning to CACCGTCA, the binding signal is 0.209 ± 0.0101 E-score.
Under AGTGTGAA stands 0.276 ± 0.021 E-score; under ATTGACCC, 0.167 ± 0.0261 E-score; under CCAAGCGG, 0.162 ± 0.00467 E-score.
Under CGAACACG stands 0.3556 ± 0.00281 E-score; under CCCTTAAC, 0.152 ± 0.0479 E-score.
For the sequence CGGTATCC, the binding signal stood at 0.325 ± 0.00938 E-score.
Under ACCCCAGA stands 0.201 ± 0.039 E-score; under ACACTTGG, 0.329 ± 0.018 E-score.
In the case of GAGTGTAC, the binding signal was 0.419 ± 0.00767 E-score.
Under CACCCATA stands 0.301 ± 0.0276 E-score.
On to CCCTTAGG, for which the binding signal amounted to 0.175 ± 0.00592 E-score.
In the case of AACTCACA, the binding signal came to 0.174 ± 0.0813 E-score.
Regarding ATACCCCC, the binding signal was found to be 0.364 ± 0.0151 E-score.
Under ATACACCG stands 0.472 ± 0.00491 E-score; under GCGGTGTA, 0.4849 ± 0.00132 E-score; under CACTGGGC, 0.154 ± 0.00412 E-score.
Under GGGGGTTA stands 0.293 ± 0.0288 E-score; under AGACCCCA, 0.175 ± 0.0169 E-score; under GGGACCCC, 0.211 ± 0.0329 E-score.
Under AGATACCC stands 0.278 ± 0.0188 E-score.
Take GGGTGTCA: the binding signal is 0.4915 ± 0.00277 E-score.
Under CACGCGAG stands 0.27 ± 0.0228 E-score.
Under ATCAGACA stands 0.204 ± 0.00355 E-score; under GGTGCCAA, 0.187 ± 0.0523 E-score; under CCAGTGTA, 0.43 ± 0.0046 E-score.
For the sequence AGTCGCGA, the binding signal is 0.189 ± 0.03 E-score.
Under CCAGTAAC stands 0.161 ± 0.0301 E-score; under AAGGGTCG, 0.188 ± 0.0266 E-score; under GGCGACAC, 0.44 ± 0.0183 E-score.
Under CCCCCCCG stands 0.218 ± 0.0264 E-score; under CACCTAGG, 0.225 ± 0.0248 E-score.
Under ACCCCCTG stands 0.328 ± 0.0317 E-score; under CGTGTAAC, 0.43 ± 0.0129 E-score; under GCACGGTA, 0.165 ± 0.0341 E-score.
As for CACCCTAG, the binding signal stood at 0.3472 ± 0.00144 E-score.
Under ACACCCTG stands 0.4727 ± 0.000955 E-score.
Under ACAGTGTC stands 0.387 ± 0.00426 E-score.

(Values after article PMC10668032, “Altered binding affinity of SIX1-Q177R correlates with enhanced WNT5A and WNT pathway effector expression in Wilms tumor”.)
